# Shown are actives, neighbours in structure and some others; about 2.4% of the full set was active somewhere.
# D2 PAM-1 – Beta-Arrestin HTS for Positive Allosteric Modulators of the Human D2 Dopamine Receptor: Potentiators. 360,000 tested, 0.23% active. potentiation, % (test concentration not listed). D(2) dopamine receptor (Homo sapiens), P14416. DiscoveRx D2 beta-arrestin cells, luminescence, 90 min; 100% = 57 uM dopamine signal. AID 624464, 2012; in the data active means potentiation above about 50%; inconclusive means mostly about 30% to 49%
# Target sequence (P14416 whole entry, looked up): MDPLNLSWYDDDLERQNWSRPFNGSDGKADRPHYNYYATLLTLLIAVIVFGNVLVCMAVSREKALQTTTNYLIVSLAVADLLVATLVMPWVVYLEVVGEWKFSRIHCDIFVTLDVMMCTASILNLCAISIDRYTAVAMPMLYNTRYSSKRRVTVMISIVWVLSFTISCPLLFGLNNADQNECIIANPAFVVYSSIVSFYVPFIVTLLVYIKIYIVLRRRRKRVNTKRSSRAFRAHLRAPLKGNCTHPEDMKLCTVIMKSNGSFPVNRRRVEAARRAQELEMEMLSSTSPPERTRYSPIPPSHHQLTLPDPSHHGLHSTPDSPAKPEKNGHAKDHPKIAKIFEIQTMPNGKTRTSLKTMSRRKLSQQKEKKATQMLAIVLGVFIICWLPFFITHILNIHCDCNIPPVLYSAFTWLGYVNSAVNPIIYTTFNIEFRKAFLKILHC
#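 PathHunter D2 cells, attached overnight at 37 deg C, received compound in DMSO plus dopamine at EC20 (50 nM final) for 90 min at 37 deg C. Beta-arrestin recruitment was read as luminescence after 1 h with detection reagent at ambient temperature.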
# D2 ag-1 – HTS Assay for Allosteric Agonists of the Human D2 Dopamine Receptor: Primary Screen for Agonists; HEK293 T-REx D2 cells, calcium flux agonist mode; activation, % at 2 µM; D(2) dopamine receptor (Homo sapiens), P14416; 340,000 tested, 0.53% active;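 active means activation over 3 SD above normal in the single-dose calcium agonist read, cut at about 30% in these data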; further: 0% is about no effect
#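 Agonism is scored from calcium flux in a force-coupled, inducible HEK293 cell line expressing D2, read kinetically for 180 s after compound addition against dopamine controls.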
# D2 PAM-2 – HTS Assay for Positive Allosteric Modulators of the Human D2 Dopamine Receptor: Primary Screen for Potentiators | D(2) dopamine receptor (Homo sapiens), P14416 | HEK293 T-REx D2, calcium flux, EC20 dopamine potentiation | potentiation, % at 10 µM | 340,000 tested, 0.34% active | AID 485347, 2010;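 active means potentiation over 3 SD above the plate norm, cut at about 30% in these data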; further: 0% is about no effect
#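 Primary screen. Calcium kinetics in induced HEK293 T-REx D2 cells: compound pre-addition 180 s, EC20 dopamine, 180 s more.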
# D2 ag-2 – Beta-Arrestin HTS for Positive Allosteric Modulators of the Human D2 Dopamine Receptor: Agonists | D(2) dopamine receptor (Homo sapiens), P14416 | DiscoveRx PathHunter D2 beta-arrestin, luminescence, 90 min; 100% = 57 uM dopamine signal | activation, % (concentration not given with the values) | 360,000 tested, 0.084% active; in the data active means activation above about 40%; inconclusive means between about 15% and that limit
#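 Agonist mode: compounds alone added to overnight-plated D2 PathHunter cells for 90 min at 37 C, with 57 uM final dopamine (EC100) defining full response. Beta-arrestin recruitment detected by chemiluminescent reagent, read after 1 h at ambient temperature.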
# D2 antagonist – HTS Assay for Allosteric Antagonists of the Human D2 Dopamine Receptor: Primary Screen for Antagonists; 340,000 tested, 2% active; inhibition, % at 10 µM; AID 485344, 2010; HEK293 TREx D2 cells, calcium flux, dopamine EC80; D(2) dopamine receptor (Homo sapiens), P14416; in the data active means inhibition above about 30%; inactive means below that, where a call was filed; further: 0% is about no effect
#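 Calcium mobilization kinetics were recorded at 1 s intervals in tetracycline-induced HEK293 T-REx D2 cells, first for 180 s after compound addition and then 180 s after EC80 dopamine.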
# * hit, by the source's call; ? = inconclusive; . = no result shown.
SMILES,D2 PAM-1,D2 ag-1,D2 PAM-2,D2 ag-2,D2 antagonist
CCCCN(C)C1=CC2=CC(=C(C#N)C#N)CCC2CC1 (configuration not stated),13,140*,-19,10,73*
O=C1C2C3C=CC(C3)C2C(=O)N1c1ccccc1 (configuration not stated),-8,.,.,-3,.
CC(C)Oc1ccc(C(=O)NC2CCN(Cc3ccccc3)CC2)cc1,-26,0,-23,-3,-12
CCOC(=O)c1cc(-c2ccccc2)n(CCCC(=O)Nc2cc(C)ccc2OC)c1C,.,.,11,.,.
COc1ccc(NC(=O)N2CCN3CCCCC3C2)cc1OC (configuration not stated),.,0,-5,.,.
O=C(CSc1nc(-c2ccc(F)cc2)cc(C(F)(F)F)n1)NCc1ccccc1,.,-1,0,.,.
COc1ccc(C(=O)N2CC(=O)Nc3ccc(C)cc3C2c2ccccc2)cc1OC (configuration not stated),.,.,13,.,.
COC(=O)c1ccc(/C=C/C(=O)c2ccc(OC)c(OC)c2)cc1,-33,1,-5,-2,-10
O=C(COC(=O)c1ccc(O)cc1O)Nc1ncc(Cl)cc1Cl,9,2,-1,5,31*
NC(=O)c1ccsc1NC(=O)CN1C(=O)NC2(CCCCC2)C1=O,-2,0,-7,2,-4
CC(C)Cn1cc(-c2cccc3nccn23)cn1,-9,.,.,-2,.
CCOc1ccc2[nH]c3c(NCCOC)ncnc3c2c1,12,-2,31*,-7,-10
CC(=O)Nc1ccc(NC(=O)CSc2nnc(NC(=O)Cc3ccc(F)cc3)s2)cc1,-6,0,-21,-2,34*
CCn1c(SCC(=O)Nc2cc(C)on2)nc2sc(C)c(C)c2c1=O,.,1,-2,.,36*
CCOC(=O)Nc1ccc2c(c1)nc(CN1CCCCC1)n2C,.,0,-26,.,31*
COc1ccc(OCCOCCN2CCN(C)CC2)cc1,-2,0,-10,-2,-3
CC(=O)N1CCc2cc(C(=O)CN3CCN(c4ccccc4F)CC3)ccc21,-9,0,11,-4,-5
Cc1c(Cl)cccc1-c1ccc(CNCCSc2nnnn2-c2ccccc2)o1,.,0,-28,.,.
CCCCOC(=O)c1ccc(NC(=O)CN2C(=O)NC3(CCCCCC3)C2=O)cc1,-1,1,5,-2,2
O=C(c1ccccc1)N1CCN(c2ccccc2F)CC1,-10,3,-18,2,0
CC(C)n1cnc2c(N(C)c3ccccc3)nc(N(CCN(C)C)Cc3ccccc3)nc21,-23,0,-18,2,34*
COc1ccc(OCc2nc3c4c(-c5ccccc5)c(-c5ccccc5)oc4ncn3n2)cc1,.,-2,16,.,.
CCOc1ccc(S(=O)(=O)Nc2cccc(C(=O)NCC(C)(C)N3CCOCC3)c2)cc1,-69,0,-15,-3,10
CCN(CC)C(=O)C1=C(C)NC(=S)NC1c1cccs1 (configuration not stated),-6,0,-7,-8,31*
CCCCN(C)CCNC(=O)c1nn(-c2ccc(OC)cc2)c(=O)c2c1c1ccccc1n2C,-20,0,-17,-10,34*
SMILES,D2 PAM-1,D2 ag-1,D2 PAM-2,D2 ag-2,D2 antagonist
O=C(Nc1ccc(O)cc1C(=O)O)c1ccc(NC(=O)c2ccco2)cc1,19,1,29,5,46*
CC(C)(CO)Nc1nc(N2CCCC2)nc(N2CCCC2)n1,-23,0,-7,-3,47*
COc1ccc(-c2ccc3c(c2)S(=O)(=O)c2cccc(C(=O)N4CCN(C5CCCCC5)CC4)c2C3=O)cc1OC,118*,.,.,?,.
O=C(CCCN=C1NS(=O)(=O)c2ccccc21)OCc1cc([N+](=O)[O-])cc2c1OCOC2,-19,1,7,5,-8
O=C(CN1CCN(c2ccccc2)CC1)N1CCc2[nH]c3ccccc3c2C1,-26,36*,-18,2,11
Cc1ccc(S(=O)(=O)CC(=O)c2ccc(C)c([N+](=O)[O-])c2)cc1,-8,1,0,2,79*
Cc1ccsc1/C=N/NC(=O)c1cccs1,-11,1,7,-1,2
COc1ccccc1/C=C1\SC(=S)N(CCC(=O)Nc2cc(C)on2)C1=O,-4,3,.,1,-10
O=C(Nc1ccc(C(O)c2ccccc2)cc1)[C@@H]1O[C@H](CO)[C@H](O)[C@H](O)[C@H]1O (some centres not stated),1,.,.,-6,.
Cc1cc(-c2onc3ccc(Cl)cc23)ccc1O,97*,-2,0,?,1
COc1ccccc1N1CCN(Cc2nc(N)nc(Nc3ccc(C)cc3)n2)CC1,-42,26,-38,1,89*
CCN(CC)S(=O)(=O)c1cccc(NC(=O)COC(=O)c2cc(=O)c3ccccc3o2)c1,-14,1,31*,-1,-5
O=C(CSc1ncc(-c2ccc(F)cc2)n1Cc1ccco1)Nc1ccc2c(c1)OCO2,-24,1,-16,-3,37*
CCCCCCN1C[C@@H](O)[C@H](n2cc(COC(=O)c3ccccc3)nn2)C[C@@H]1c1ccc(OC)cc1,0,.,.,-11,.
O=C(COc1ccccc1Cl)Nc1ccc(C(=O)O)cc1NC(=O)COc1ccccc1Cl,1,0,7,-7,4
Cc1ccccc1NC(=O)Cc1nc(COC(=O)CNS(=O)(=O)c2cccc(Br)c2)cs1,-5,0,-8,-1,35*
O=C(Nc1ccccc1F)C1CCCN(S(=O)(=O)c2ccccc2)C1 (configuration not stated),3,1,2,1,-9
COC(=O)Cn1c(CN2CCN(c3ccc(F)cc3)CC2)nc2c1c(=O)n(C)c(=O)n2C,-7,0,-30,-2,30*
CC(C)CN1CCN(Cc2ccc(C#CC(C)(C)O)cc2)CC1CCO (configuration not stated),-9,1,7,-3,33*
COc1ccc(-n2nc([N+](=O)[O-])c(=NCCc3ccc(Cl)cc3)n2O)cc1,87*,0,15,14,-1
Cc1ccc(S(=O)(=O)C(CNS(=O)(=O)c2ccc(F)c(C(F)(F)F)c2)c2ccco2)cc1 (configuration not stated),.,2,-3,.,.
O=C(NCCSCc1ccco1)Nc1cc(Cl)cc(Cl)c1,-17,2,-13,-1,30*
NC(=Nc1ccc(Cl)cc1)c1ccccc1,1,29,-13,0,34*
Cc1ccc2[nH]c(C)c(/C=N/Nc3nc4ccccc4s3)c2c1,58*,1,-7,6,-1
